Measured values published in PubChem BioAssay (EPA / NIEHS).
Active and inactive are the calls of the source. How the source made its calls: active means hit-call score of the fitted dose curve at least 0.9, where 1 is the maximum; inactive means score below 0.9.

Assay: CCTE_Shafer_MEA_acute_per_burst_spike_number_mean: CCTE's Neural Acute Assay for Average Number of Spikes Per Burst, Shafer Lab (AID 2284015);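 further: hits are decreases in mean spikes per burst versus baseline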
Description: CCTE_Shafer_MEA_acute assay is conducted using Axion Biosystems 48 well microelectrode array (MEA) plates and Maestro recording system. Each well of the MEA plate contains a grid of 16 microelectrodes embedded in the culture surface. Electrically active cells, such as neurons, can be cultured over the electrodes, and electrical activity in these cells can be recorded extracellularly. The spontaneous firing of neurons is captured from each electrode on a microsecond timescale providing both temporally and spatially precise data. […] The CCTE_Shafer_MEA_acute assay uses primary cultures of rat cortical neurons. As these cultures mature over time, neural networks develop functional activity and form cohesive networks in which electrical activity can be highly coordinated. Baseline 40-minute recordings are made on days post-plating 13 or 15, followed by a secondary 40-minute recording after chemical exposure.CCTE_Shafer_MEA_acute_per_burst_spike_number_mean is a component of the CCTE_Shafer_MEA_acute assay. It measures the average number of spikes (action potential firings) in a single-electrode burst (temporally-clustered group of spikes) during a recording in a microelectrode array (MEA) using Axion Biosystems Maestro 768 channel amplifier with the AxIS adaptive spike detector. The recordings before and after chemical treatment are used to calculate a percent change in the mean number of spikes per burst in each well.Data from the assay component CCTE_Shafer_MEA_acute_per_burst_spike_number_mean was analyzed into 1 assay endpoint. This assay endpoint, CCTE_Shafer_MEA_acute_per_burst_spike_number_mean, was analyzed in the negative analysis fitting direction relative to DMSO as the negative control and baseline of activity. Using a type of functional reporter, gain or loss-of-signal activity can be used to understand electrical activity.
Spontaneous activity in the cortical cultures was recorded using an Axion Biosystems Maestro 768 channel amplifier and Axion Integrated Studios (AxIS) v1.8 (or later) software. The amplifier recorded from all channels simultaneously (gain = 1200 x; sampling rate = 12.5 kHz/channel): raw signals were filtered with a Butterworth band-pass filter (300-5000 Hz), which filters out slower local field potentials leaving only fast potentials, i.e., "spikes", arising from extracellular currents associated with action potentials (Pine 2006; Wheeler and Nam 2011). On-line spike detection of filtered signals was conducted with the AxIS adaptive spike detector, using a threshold of 8x the root mean squared (rms) noise on each channel. Any electrodes with rms noise levels greater than 5 uV were grounded (e.g., no data were recorded). Once grounded, an electrode was grounded for the duration of the experiment. All recordings were conducted at 37 C. Wells were deemed usable if on the day of the exposure >/= 10 electrodes were active (defined as >/= 5 spikes/min). On DIV 13 or 15, a minimum of three wells from one cortical culture preparation were treated with each compound (0.03-40 uM). Prior to recording baseline activity, each mwMEA plate was placed in the Maestro at 37 C and allowed to sit for 20 min while firing rates stabilized. Baseline activity (40 min) was recorded before the addition of each compound. An additional 40 min of spontaneous activity was recorded in the presence of each compound. Changes in network parameters relative to baseline were assessed following compound treatment.

outcome, inactive:
OCC(CO)(CBr)CBr, CCCCc1oc2ccccc2c1C(=O)c1cc(I)c(OCCN(CC)CC)c(I)c1, N=C(N)c1ccc(OCCCCCOc2ccc(C(=N)N)cc2)cc1, CCC(C)c1ccccc1O (configuration not stated), Oc1ccc(Cc2ccccc2O)cc1, O=C(CCCN1CCC(O)(c2ccc(Cl)cc2)CC1)c1ccc(F)cc1, CN(C)CCOC(c1ccccc1)c1ccccc1, CCCCC=O, CC(=O)Nc1ccc(O)cc1, CCCCCCCCCCCC, O=C1NS(=O)(=O)c2ccccc21

AC50, active:
Oc1c(Cl)cc(Cl)cc1Sc1cc(Cl)cc(Cl)c1O 9.08 µM
